Consider 22 molecules from PubChem BioAssay (NCATS).

Molecules are shown by their SMILES. Inconclusive results are not listed. Values without a mark were called inactive. The list shows a part of the results. Activity calls are given as the source filed them. Calls follow the shape of the dose curve; as a rule, active = well fitted curve in the direction sought with a large enough effect; inconclusive = small, poorly fitted or top-dose-only effect, or another doubt; inactive = no such curve, though single readings can be large; an effect the other way counts as inactive or inconclusive.

The target in assay [1] is Rap guanine nucleotide exchange factor 4 (Homo sapiens) (UniProt Q8WZA2). Description: Confirmatory qHTS for antagonist of cAMP-regulated guanine nucleotide exchange factor 4 (EPAC2) (AID 1645885). Also: nearly all actives have a fitted effect of over 25% in size. As to activity change, negative = inhibition: % is scaled to controls: 0 for no effect and ±100 for the full control effect.
The target in assay [2] is Rap guanine nucleotide exchange factor 3 (Homo sapiens) (UniProt O95398). Description: Counterscreen qHTS for antagonist of cAMP-regulated guanine nucleotide exchange factor 3 (EPAC1) (AID 1645888). As to activity change, negative = inhibition: % of control where 0% means no effect. The procedure, abridged: (§1)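 Measured: fluorescence of BODIPY-GDP bound to Rap1B, which falls as exchange proceeds. Conditions include 50 uM competing GDP, 5 and 30 min reads, and a later cAMP challenge for antagonist detection.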

In assay [3] the target is Rap guanine nucleotide exchange factor 4 (Homo sapiens) (UniProt Q8WZA2). The assay is described as follows: Confirmatory qHTS for agonist of cAMP-regulated guanine nucleotide exchange factor 4 (EPAC2) (AID 1645884).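 Also: nucleotide exchange releases bodipy-GDP from Rap1 and this lowers its fluorescence; nearly all actives have a fitted effect of over 65% in size.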 As to activation: % is scaled to controls: 0 for no effect and ±100 for the full control effect.
For assay [4], the target named is Rap guanine nucleotide exchange factor 3 (Homo sapiens) (UniProt O95398). The assay is described as follows: Counterscreen qHTS for agonist of cAMP-regulated guanine nucleotide exchange factor 3 (EPAC1) (AID 1645889). Also: nearly all actives have a fitted effect of over 40% in size. As to activation: % of control where 0% means no effect. The procedure, abridged: as §1
Assay [5] deals with DNA polymerase eta (Homo sapiens) (UniProt Q9Y253). Description: qHTS for Inhibitors of Polymerase Eta: Confirmatory Assay for Cherry-picked Compounds (AID 720502). The following applies: Pol eta primer extension, TAMRA/BHQ fluorescence, 10 min. Summed up:
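The reaction starts with 50 nM final labeled DNA substrate added to Pol eta (10 nM) that had sat with compound for 15 min. TAMRA emission at 598 nm is read at 0 and 10 min.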

Assay [6] addresses Tumor susceptibility gene 101 protein (Homo sapiens) (UniProt Q99816). Description: qHTS Assay for Iinhibitors of HIV-1 Budding by Blocking the Interaction of PTAP/TSG101: Hit Validation (AID 651600). Also: nearly all actives have a fitted effect of over 70% in size. As to activity change, negative = inhibition: % is scaled to controls: 0 for no effect and ±100 for the full control effect. Summed up: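 Displacement of a FITC-labeled PTAP-motif peptide (50 nM) from the Tsg101 binding domain (10 uM) was monitored by fluorescence polarization after a 20 min room-temperature incubation.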
Potency is read from the fitted curve at half-maximal effect.

Sequence of Rap guanine nucleotide exchange factor 4 (Homo sapiens) (Q8WZA2 whole entry, looked up): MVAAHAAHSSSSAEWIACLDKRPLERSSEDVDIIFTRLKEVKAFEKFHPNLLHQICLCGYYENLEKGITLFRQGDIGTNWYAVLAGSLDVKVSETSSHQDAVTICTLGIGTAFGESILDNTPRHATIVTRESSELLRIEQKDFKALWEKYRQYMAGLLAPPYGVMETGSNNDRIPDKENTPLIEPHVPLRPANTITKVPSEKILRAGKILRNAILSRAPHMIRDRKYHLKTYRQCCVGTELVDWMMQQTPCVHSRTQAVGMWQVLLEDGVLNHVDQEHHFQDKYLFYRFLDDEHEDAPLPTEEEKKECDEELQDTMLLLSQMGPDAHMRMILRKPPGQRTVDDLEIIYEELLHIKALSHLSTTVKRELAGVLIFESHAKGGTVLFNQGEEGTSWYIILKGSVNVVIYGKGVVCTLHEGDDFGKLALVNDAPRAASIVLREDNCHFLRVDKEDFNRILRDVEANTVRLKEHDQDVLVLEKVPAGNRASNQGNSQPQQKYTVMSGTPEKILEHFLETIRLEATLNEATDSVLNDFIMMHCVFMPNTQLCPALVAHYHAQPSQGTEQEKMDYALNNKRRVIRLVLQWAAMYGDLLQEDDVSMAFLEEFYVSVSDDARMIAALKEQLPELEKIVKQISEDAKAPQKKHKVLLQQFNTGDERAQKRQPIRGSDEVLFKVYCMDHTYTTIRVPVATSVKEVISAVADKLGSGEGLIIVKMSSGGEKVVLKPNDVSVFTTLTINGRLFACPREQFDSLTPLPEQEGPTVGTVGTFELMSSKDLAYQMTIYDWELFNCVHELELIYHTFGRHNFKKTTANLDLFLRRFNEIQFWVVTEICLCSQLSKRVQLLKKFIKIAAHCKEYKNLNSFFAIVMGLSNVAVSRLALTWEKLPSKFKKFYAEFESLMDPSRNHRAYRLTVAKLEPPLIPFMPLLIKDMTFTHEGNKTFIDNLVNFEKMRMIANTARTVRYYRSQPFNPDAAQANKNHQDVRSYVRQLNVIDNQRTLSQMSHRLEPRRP
Sequence of Tumor susceptibility gene 101 protein (Homo sapiens) (Q99816 whole entry, looked up, the tested form may be a part): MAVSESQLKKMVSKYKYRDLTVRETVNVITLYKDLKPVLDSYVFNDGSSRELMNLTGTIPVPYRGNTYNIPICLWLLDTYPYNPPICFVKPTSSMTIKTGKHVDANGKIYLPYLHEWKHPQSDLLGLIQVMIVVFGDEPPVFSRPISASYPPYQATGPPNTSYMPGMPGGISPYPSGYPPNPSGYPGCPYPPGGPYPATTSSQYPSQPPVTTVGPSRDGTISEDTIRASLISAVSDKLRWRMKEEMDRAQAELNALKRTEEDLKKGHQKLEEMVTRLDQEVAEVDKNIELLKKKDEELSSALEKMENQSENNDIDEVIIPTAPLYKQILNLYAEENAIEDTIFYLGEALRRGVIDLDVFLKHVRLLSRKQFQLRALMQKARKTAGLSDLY
Sequence of Rap guanine nucleotide exchange factor 3 (Homo sapiens) (O95398 whole entry, looked up): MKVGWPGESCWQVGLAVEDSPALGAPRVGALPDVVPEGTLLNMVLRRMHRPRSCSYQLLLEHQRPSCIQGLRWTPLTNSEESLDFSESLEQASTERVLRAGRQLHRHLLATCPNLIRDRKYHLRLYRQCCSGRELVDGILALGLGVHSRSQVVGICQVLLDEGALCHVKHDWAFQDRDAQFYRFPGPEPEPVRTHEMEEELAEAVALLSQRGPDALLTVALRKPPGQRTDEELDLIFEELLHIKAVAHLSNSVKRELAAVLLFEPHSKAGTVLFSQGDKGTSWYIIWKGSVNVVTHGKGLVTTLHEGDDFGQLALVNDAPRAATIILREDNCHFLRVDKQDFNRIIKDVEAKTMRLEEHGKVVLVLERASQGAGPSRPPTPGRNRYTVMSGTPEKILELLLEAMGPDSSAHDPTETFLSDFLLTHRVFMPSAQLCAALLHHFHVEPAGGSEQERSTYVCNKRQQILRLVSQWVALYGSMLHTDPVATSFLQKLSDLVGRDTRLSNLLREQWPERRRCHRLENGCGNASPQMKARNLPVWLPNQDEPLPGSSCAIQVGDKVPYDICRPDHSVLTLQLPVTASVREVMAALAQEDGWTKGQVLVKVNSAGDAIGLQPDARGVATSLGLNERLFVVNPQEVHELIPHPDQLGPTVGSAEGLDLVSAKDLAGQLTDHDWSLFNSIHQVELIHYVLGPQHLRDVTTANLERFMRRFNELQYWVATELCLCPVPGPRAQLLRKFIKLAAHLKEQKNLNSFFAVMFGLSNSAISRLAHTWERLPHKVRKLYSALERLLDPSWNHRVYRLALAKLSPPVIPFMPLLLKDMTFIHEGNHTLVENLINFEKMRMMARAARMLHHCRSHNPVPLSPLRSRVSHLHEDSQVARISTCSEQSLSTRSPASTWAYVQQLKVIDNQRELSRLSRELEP
Sequence of DNA polymerase eta (Homo sapiens) (Q9Y253 whole entry, looked up): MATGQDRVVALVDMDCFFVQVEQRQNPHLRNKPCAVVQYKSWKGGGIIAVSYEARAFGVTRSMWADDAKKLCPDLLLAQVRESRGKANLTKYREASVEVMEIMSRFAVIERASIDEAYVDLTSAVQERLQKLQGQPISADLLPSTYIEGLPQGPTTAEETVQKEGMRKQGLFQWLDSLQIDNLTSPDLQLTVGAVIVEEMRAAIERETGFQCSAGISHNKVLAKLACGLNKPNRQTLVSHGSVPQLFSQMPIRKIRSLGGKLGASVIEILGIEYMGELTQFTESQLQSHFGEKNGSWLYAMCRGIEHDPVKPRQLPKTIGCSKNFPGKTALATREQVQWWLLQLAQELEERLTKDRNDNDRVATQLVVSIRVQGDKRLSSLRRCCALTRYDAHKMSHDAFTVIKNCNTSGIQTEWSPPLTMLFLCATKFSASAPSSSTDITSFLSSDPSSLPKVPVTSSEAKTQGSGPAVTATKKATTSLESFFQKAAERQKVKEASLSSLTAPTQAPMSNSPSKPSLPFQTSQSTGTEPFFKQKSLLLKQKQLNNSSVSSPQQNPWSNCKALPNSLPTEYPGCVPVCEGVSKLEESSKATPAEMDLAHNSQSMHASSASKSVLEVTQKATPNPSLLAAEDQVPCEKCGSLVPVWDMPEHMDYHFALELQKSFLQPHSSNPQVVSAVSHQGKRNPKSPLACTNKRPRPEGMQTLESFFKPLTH

In the case of `COc1ccccc1Oc1nc(-c2cccnc2)nc2ccccc12`, the Potency in assay [1] is 67.5 µM (active). Besides, the Potency result in assay [2] was “inactive”.
Regarding `CCOC(=O)c1c(CSc2ccccc2)n(C)c2cc(Br)c(OCC(O)CNC(CO)(CO)CO)cc12` (centres undefined), the Potency in assay [3] was 89.1 µM (active); in assay [1] it was 26.9 µM (active). Moreover, the Potency entry in assay [4] was “inactive”.
Take `O=C(c1cc(Cl)ccc1Cl)N1CCc2ccccc21`: the Potency in assay [1] was 33.8 µM (active). Moreover, in assay [2], the Potency result was “inactive”.
Consider `COc1ccc2sc(N(Cc3cccnc3)C(=O)c3ccco3)nc2c1`, for which, in assay [1], the Potency result is “inactive”.
Take `CCOC(=O)[C@H]1[C@H]2COc3ccc(C)cc3[C@@H]2N2C(=O)c3ccc(C)cc3NC(=O)[C@@]12C`: the Potency in assay [3] was 112 µM (active). Besides, the Potency entry in assay [2] is “inactive”.
As for `O/N=C(/c1ccc(F)cc1)C1CC1c1c(F)cccc1Cl` (centres undefined), the Potency entry in assay [1] and in assay [2] was “inactive” throughout.
With `COc1cccc(/C=N/Nc2ccc(S(=O)(=O)Nc3ccccc3C(=O)O)cc2[N+](=O)[O-])c1O`, the Potency in assay [5] is 67.5 µM (active). Besides, the activation in assay [3] was 3.64% [at 17.1 µM, percent relative to cAMP agonist control]; in assay [4] it was 20% [at 30.8 µM]. The Potency result in assay [1] was “inactive”. The activity change, negative = inhibition in assay [2] was -5.08% [at 30.8 µM].
On to `CN(C)c1ccc(/C=C(/C(=O)c2ccc(Cl)cc2Cl)n2cncn2)cc1`, for which the Potency in assay [3] was 112 µM (active); in assay [4], 70.8 µM (active). In assay [2], the Potency entry is “inactive”.
For the molecule `N#Cc1ccc(CSc2nc(N)cc(N)n2)cc1`, the Potency in assay [3] is 112 µM (active). The Potency result in assay [2] and in assay [4] was “inactive” in each case.
For the molecule `CN(C)/C=C1\C=C2C(=O)c3ccccc3N2C1=O`, the Potency is 5.01 µM (active) in assay [3] and 10 µM (active) in assay [4].
As for `COc1cccc(Cn2c(=O)c3ccccc3n3nc(C)cc23)c1`, in assay [1], the Potency entry is “inactive”.
With `Cc1cc(C(=O)CCC(=O)N2CCN(S(=O)(=O)c3ccccc3)CC2)c(C)s1`, the Potency in assay [3] was 112 µM (active). Also, the Potency result in assay [2] and in assay [4] was “inactive” throughout.
`COC(=O)c1ccc(COc2ccc(/C=C(\C#N)c3nc4ccccc4[nH]3)cc2OC)o1`: the Potency result in assay [1] and in assay [2] was “inactive” in each case.
`CCOC(=O)c1ccc2[nH]cc(C(C)=O)c(=O)c2c1`: the Potency entry in assay [1] and in assay [2] was “inactive” in each case.
Turning to `CCCCN(C)C1=CC2=CC(=C(C#N)C#N)CCC2CC1` (centres undefined), the Potency entry in assay [6] was “inactive”. Besides, the Potency in assay [3] was 126 µM (active); in assay [4] it was 39.8 µM (active).
For `Cc1cccc(C)c1NC(=O)CN1C(=O)S/C(=C\c2cccn2-c2cccc(C(=O)O)c2)C1=O`, the Potency in assay [3] was 100 µM (active). Moreover, the Potency entry in assay [2] and in assay [4] was “inactive” in each case.
Regarding `CC(=O)N1CCc2nc3sc(C(=O)c4ccc(F)cc4)c(N)c3c(C(F)(F)F)c2C1`, the Potency entry in assay [6], in assay [3], in assay [1] and in assay [2] was “inactive” each time.
For the molecule `CCN(CC)CCCC(C)n1c2nc(=O)[nH]c(=O)c-2nc2cc(Cl)ccc21` (centres undefined), the Potency was 100 µM (active) in assay [3] and 63.1 µM (active) in assay [4].
For `O=C(N/N=C/c1ccc(OC(=O)c2ccccc2Cl)cc1)c1cc(O)cc(O)c1`, the Potency entry in assay [1] and in assay [2] was “inactive” in each case.
On to `O=c1oc2c(O)cccc2cc1-c1nc2ccccc2[nH]1`, for which, in assay [1], the Potency entry is “inactive”. Moreover, the activity change, negative = inhibition in assay [2] was -8.32% [at 30.8 µM].
With `CC(=O)OCCn1c2nc(=O)[nH]c(=O)c-2nc2cc(C)c(C)cc21`, the Potency in assay [6] was 0.919 µM (active); in assay [3], 100 µM (active); in assay [2] it was 100 µM (active).
Regarding `CCOC(=O)c1ccc(/C=C2/C=C(c3ccccc3)N(c3ccc(Cl)c(C(=O)O)c3)C2=O)cc1`, the Potency in assay [3] is 100 µM (active). For the same molecule, the Potency result in assay [2] was “inactive”.
